# Shown are actives, neighbours in structure and some others; about 21% of the full set was active somewhere.
# CHX counter: Cycloheximide Counterscreen for Small Molecule Inhibitors of Shiga Toxin | max response, % | actives 12% (n = 300,000) | cell reporter, cycloheximide protein synthesis inhibition counterscreen; in the data active = max response mostly above about 13%, no sharp cut-off; inactive = mostly below about 14%; note: read at 38.3 µM for the half of the compounds with a filed dose; 0% is about no effect
# Pf growth 96h: Primary qHTS for delayed death inhibitors of the malarial parasite plastid, 96 hour incubation. P. falciparum luciferase reporter growth, 96 h. Potency, µM (titrated, usually from 28.7 µM), for inactives: at the highest dose activity change, negative = inhibition, actives largely listed as inhibitors. actives 6.9% (n = 320,000); note: potency is the fitted concentration of half-maximal effect; % is set by controls: 0 for no effect and ±100 for the full control effect
#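 Plates of compound plus infected erythrocytes (2% hematocrit, 0.05% parasitemia final) incubate 96 hours, 37 C, 5% CO2. Detection reagent added; reduced luminescence from the parasites' luciferase reporter flags inhibition.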
# Pf growth 48h: Primary qHTS for delayed death inhibitors of the malarial parasite plastid, 48 hour incubation; P. falciparum luciferase growth in erythrocytes, 48 h; Potency, µM (series often up to 28.7 µM), for inactives: at the highest dose activity change, negative = inhibition, hits mostly inhibitors; actives 5.9% (n = 310,000); AID 504832, 2011; note: potency is the fitted concentration of half-maximal effect; % is set by controls: 0 for no effect and ±100 for the full control effect
#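 Cell-based growth assay: transgenic P. falciparum expressing firefly luciferase, cultured in red cells within RPMI 1640 containing 0.5% w/v Albumax, 24 mM bicarbonate and gentamycin. A drop in luciferase activity indicates inhibition.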
# Giardia FBPA inh: qHTS Assay for Inhibitors of Fructose-1,6-bisphosphate Aldolase from Giardia Lamblia; A8B2U2; purified Giardia FBPA; Potency, µM (series often up to 59.6 µM), inactives show top-dose activity, negative = inhibition, usual class: inhibitors; actives 0.71% (n = 290,000); AID 2451, 2010; note: potency is the fitted concentration of half-maximal effect; % is set by controls: 0 for no effect and ±100 for the full control effect; nearly all actives have a fitted effect of over 55% in size
# Target sequence (A8B2U2 whole entry, looked up): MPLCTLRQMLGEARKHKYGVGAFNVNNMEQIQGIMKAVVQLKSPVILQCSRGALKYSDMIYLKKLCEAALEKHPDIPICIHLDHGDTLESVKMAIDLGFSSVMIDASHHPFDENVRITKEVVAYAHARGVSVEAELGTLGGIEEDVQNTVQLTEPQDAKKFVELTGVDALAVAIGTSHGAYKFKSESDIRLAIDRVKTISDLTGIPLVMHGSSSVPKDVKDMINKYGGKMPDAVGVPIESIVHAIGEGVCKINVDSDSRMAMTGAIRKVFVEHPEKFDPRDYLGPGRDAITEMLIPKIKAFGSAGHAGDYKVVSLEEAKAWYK
#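 Giardia FBPA (40 nM reagent) was preincubated 10 min at RT with compound (up to 57.5 uM final), then substrate plus GAPDH/TPI/NAD/arsenate coupling system with diaphorase/resazurin was added; resorufin fluorescence (525/598 nm) was read after 20 min.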
# NS1 inh: qHTS Assay for Inhibitors of Influenza NS1 Protein Function; Potency, µM (top dose mostly 46.1 µM), inactives show at the top dose activity, positive = more growth; actives 0.4% (n = 270,000); AID 2326, 2010; calls by dose curve; note: potency is the fitted concentration of half-maximal effect; actives are rising curves; nearly all actives have a fitted effect of over 50% in size
#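 OD600 was taken as the measure of yeast growth restored by compound in an NS1-expressing S. cerevisiae strain. Cells had been washed out of glucose medium and diluted 1:100 into galactose -URA medium, pH 6.0.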
# Shiga toxin inh: A qHTS for Small Molecule Inhibitors of Shiga Toxin | AID 2315, 2010 | actives 9.2% (n = 290,000) | inhibition, % at 38.7 µM | Vero cells, Shiga toxin protein synthesis inhibition reporter; in the data active = inhibition mostly above about 28%, no sharp cut-off; inactive = mostly below about 43%; note: 0% is about no effect
# * hit, by the source's call; ? = inconclusive; . = not tested or not shown; + = active, no number; [ ] = another dose, or the depositor's remark. Unless noted, calls come from the whole dose curve; as a rule, active = well fitted curve in the direction sought with a large enough effect; inconclusive = small, poorly fitted or top-dose-only effect, or another doubt; inactive = no such curve, though single readings can be large; an effect the other way counts as inactive or inconclusive.
SMILES,CHX counter,Pf growth 96h,Pf growth 48h,Giardia FBPA inh,NS1 inh,Shiga toxin inh
CCOC(=O)c1cccc(NC(=O)c2ccc(NC(=O)c3ccco3)cc2)c1,-3,-2%,?,.,9%,-14
O=C(NCCC1=CCCCC1)c1cc(-c2ccncc2)nc2ccccc12,4,112%,?,0%,.,-9
O=C(CSc1ccc(Cl)cc1)Nc1cc(-c2nc3ncccc3o2)ccc1Cl,3,4.7µM*,?,6%,1%,13
Cc1cccc(-c2oc3ccccc3c2-c2ccc3c(c2)OCO3)c1,-3,9.3µM*,?,6%,-1%,-4
CCOC(=O)c1c(C)[nH]c(C)c1S(=O)(=O)N(C)CC(=O)Nc1cccc(C)n1,4,-26%,-11%,.,8%,4
CCCN(CCC)CCCNC(=O)C1CCC(CNS(=O)(=O)c2cccc3nsnc23)CC1 (stereo unspecified),-1,?,12%,.,3%,-1
N#C/C(=C\Nc1ccccn1)C(=O)C1CC1,.,.,.,.,0%,.
CS(=O)(=O)N(CC(=O)Nc1ccc2c(c1)OCO2)Cc1ccccc1,13*,-7%,-2%,5%,-4%,28
COc1cccc(C2=CC(=O)C[C@H](c3ccc(F)cc3)C2)c1,.,?,2.3µM*,.,.,.
Cc1nn(-c2ccccc2)c(Cl)c1/C=N/NC(=O)c1ccco1,52*,?,54%,1%,-54%,104*
Cc1ccc(C)c(CSCc2nc3ccccc3[nH]2)c1,4,?,?,1%,-44%,-1
Oc1ccccc1-c1nc(N2CCCC2)c2ccccc2n1,-4,4.1µM*,.,5%,-2%,-16
CCO[C@@H]1OC(C(=O)NCc2ccccc2)=C[C@H](C2CCCCC2)[C@H]1CCCO,-2,9.3µM*,?,-15%,1%,-20
Cn1c(-c2ccc(C=O)s2)nc2ccccc21,23*,?,.,-14%,-164%,71
CCn1c(=NC(=O)CS(=O)(=O)c2ccc(F)cc2)sc2cccc(OC)c21,.,?,12µM*,.,.,.
CC(C)C(=O)N[C@@H]1CCCN1C(=O)/C=C\c1ccccc1,.,.,.,-1%[12.9 µM],.,.
CC(C)(C)c1ccc(-c2nnc3sc(-c4ccncc4)nn23)cc1,14*,2%,?,3%,-71%,34
O=C(/C=C/c1cccs1)c1ccc(NC(=O)c2cccc(Br)c2)cc1,62*,180%,?,-4%,6%,131*
CCC(NC(=O)CNC(=O)c1ccc2c(c1)OCO2)c1ccc(Br)cc1 (stereo unspecified),.,20%,?,.,.,.
Cc1cc(-c2ccc(Cl)cc2)n2ncnc2n1,-3,43%,81%,0%,0%,-2
CSc1ccc(CN(C)C(=O)COc2ccc(C(=O)c3ccccc3)cc2)cc1,0,63%,34%,.,1%,21
O=c1c2ccccc2nc(/C=C/c2c[nH]c3ccccc23)n1-c1ccc([N+](=O)[O-])cc1,-2,81%,?,4%,-2%,19
CCOC(=O)c1ccccc1NC(=O)COC(=O)C1CCN(S(=O)(=O)c2ccccc2C(=O)OC)CC1,.,?,-27%,.,.,.
O=C(CSc1nnc(-c2ccccc2Br)o1)N1CCOCC1,51*,?,133%,-1%,1%,70*
O=C(/C=C/c1ccc(F)cc1)Nc1nc2ccccc2[nH]1,37*,3%,251%,3%,25%,77*
SMILES,CHX counter,Pf growth 96h,Pf growth 48h,Giardia FBPA inh,NS1 inh,Shiga toxin inh
Brc1ccc(-c2noc(COc3ccc4c(c3)CCC4)n2)o1,7,?,10%,0%,-25%,18
COc1ccc(-n2nc(C(=O)NCC(=O)N(C)Cc3ccccc3)c3ccccc3c2=O)cc1OC,-2,0%,?,2%,-14%,11
Cc1cc(-c2ccc(Cl)cc2)c2cnn(C(C)C)c2n1,30*,1%,0%,0%,-8%,19
CC(=O)Nc1ccc(C(=O)N/N=C/c2cc(Br)cc(Br)c2O)cc1,-1,2.9µM*,-36%[5.75 µM],11%,.,6
CC1CCCCC1NC(=O)c1ccc(S(=O)(=O)NCC2CCCO2)cc1 (stereo unspecified),-2,-20%,0%,0%,-4%,18
Cc1ccc2oc3c(c(=O)c2c1)C(c1cccc(Cl)c1)N(CCCN1CCOCC1)C3=O (stereo unspecified),-3,?,2.6µM*,0%,-7%,-4
CCOC(=O)C1=C(C)N=c2s/c(=C/c3ccc(OCC(=O)O)cc3)c(=O)n2C1c1cc(OC)c(OC)c(OC)c1 (stereo unspecified),-1,0.74µM*,1µM*,-3%,?,.
Cc1cc2cc(CN(Cc3ccco3)S(=O)(=O)c3c(C)ccc4nsnc34)c(=O)[nH]c2cc1C,-2,87%,?,-8%,6%,-10
COc1ccc(/C=C2\COc3ccccc3C2=O)c(OC)c1,43*,9.3µM*,?,-1%,-31%,71*
CCOc1ccc(NC(=O)CSc2ccccc2N)cc1,39*,-2%,-5%,-5%,1%,118*
CC(=O)Nc1cccc(C(=O)N/N=C/c2cccnc2)c1,2,-18%,10%,-3%,1%,22
CCOC(=O)N1CCN(S(=O)(=O)c2ccc(C(=O)N(CCCN(C)C)c3nc4ccc(Cl)cc4s3)cc2)CC1,-6,-1%,?,-9%,-2%,-23
CN(C(=O)CSc1nnc(-c2cccs2)n1C1CC1)C1CCS(=O)(=O)C1 (stereo unspecified),.,50%,31%,.,.,.
Cc1nn(C(=O)CCCC(=O)n2nc(C)c(Cl)c2C)c(C)c1Cl,.,.,.,.,5%,.
COc1ccc(-n2cnc3cc(N)ccc32)cc1,13*,?,?,0%,20%,12
NC(=O)c1ccccc1NC(=O)c1ccc2ccccc2c1,57*,285%,181%,-1%,-12%,79*
COC(CNC(=O)C(=O)Nc1cc2c3c(c1)CC(=O)N3CCC2)OC,7,36%,21%,3%,12%,10
CS(=O)(=O)N1CCN(C(=O)Cc2ccccc2Cl)CC1,0,?,5%,2%,2%,-15
COCCn1c(SCC(=O)Nc2cc(C)cc(C)c2)nnc1C(C)C,0,39%,-5%,3%,-4%,-4
C/C(=N\NC(=O)c1nnn(-c2nonc2N)c1-c1ccc2c(c1)OCO2)c1ccc(C)cc1,4,13µM*,?,.,21%,-6
O=C(Nc1ccc(Oc2ccccc2)nc1)C1CCN(Cc2ccco2)CC1,-1,15%,-24%,10%,7%,3
CCc1ccccc1-n1nnc(-c2ccccc2)n1,0,49%,2%,-9%,3%,4
O=c1c(-c2ccc(F)cc2)nc2cnc(N3CCOCC3)nc2n1C1CC1,.,.,.,-2%,.,.
COc1ccc(OC)c(CCNC(=O)CSc2ccsc2[N+](=O)[O-])c1,12,-12%,?,-6%,.,2
Cc1[nH]c2ccccc2c1/C=N/Nc1ccccn1,15,10µM*,0%,-3%,-27%,49
Cc1cc(N/N=C\c2ccccc2)nc(-c2ccccc2O)n1,84*,0%,41%,1%,7%,83*
